# FBW7 act = activators of human E3 ligase FBW7; AlphaScreen FBW7–phospho-cyclin E peptide binding, activator screen; normalized activity (activation), % at 26.1 µM; 650,000 compounds, 0.13% hits; AID 1259310; in the data active = normalized activity above about 1.9%;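 also: purified mutant Fbw7 with reduced substrate affinity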
# TEAD-YAP block = TEAD-YAP interaction inhibition. 640,000 compounds, 1.4% hits. inhibition, % at 9.12 µM. HEK-TIYL cells, TEAD-Gal4/YAP UAS-luciferase luminescence. AID 1259422; in the data active = inhibition above about 32%;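 also: 0% = median of test compound wells and 100% = reference inhibitor wells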
# MITF inh = inhibitors of human MITF; AID 1259374; 650,000 compounds, 0.91% hits; AlphaScreen MITF homodimerization, bead proximity signal; O75030; inhibition, % at 2.6 µM; in the data active = inhibition above about 50%;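 also: 0% = vehicle wells with protein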
# GPR151 activ = activates the human receptor GPR151. AID 1508602. PathHunter beta-arrestin GPR151 cells, luminescence. Q8TDV0. 650,000 compounds, 1% hits. activation, % at 11.2 µM; in the data active = activation above about 4.9%;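 also: 0% = median of compound wells and 100% = cells with positive control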
# Starred values were filed as active, the others as inactive. In the library only some 3.5% were active in any assay of this set; here they are far more common.
SMILES,FBW7 act,TEAD-YAP block,MITF inh,GPR151 activ
CN=c1scc(-c2cccs2)n1/N=C/c1ccccc1O,0,95*,4,-5
CCN(CC)c1ccc(/C=N/N2C(=O)c3ccccc3C2=O)cc1,0,9,-2,0
COc1ccc2c(c1)c(/C=C/c1nc3ccccc3c(=O)n1CCCO)c(C)n2C,0,23,13,1
Cc1nc(-c2coc3cc(O)ccc3c2=O)cs1,1,34*,8,-6
O=C(Nc1ccc2[nH]ncc2c1)[C@H]1CCN(C(=O)[C@H](O)CSc2ccc(Br)cc2)C1,0,-11,6,-1
CC1=C/C(=C\c2c(O)n(Cc3ccco3)c(=S)[nH]c2=O)C(C)=N1,-1,6,84*,1
O=C1N=C(N2CCOCC2)S/C1=C\c1c2ccccc2cc2ccccc12,0,5,15,1
CC(C)(C)c1ccc(-c2nc3cc(NC(=O)c4ccc(Br)o4)ccc3o2)cc1,0,37*,-10,0
c1ccc(CNc2ccc3ncc(-c4ccc5c(c4)OCO5)n3n2)nc1,0,58*,7,1
CC1=CC(C)(C)N2C(=O)C(=O)c3cc(OC(=O)COc4ccccc4)cc1c32,0,62*,10,-1
COc1cc(OC)c(OC)cc1CN1CCN(c2ccccc2OC)CC1,0,6,38,0
c1ccc(-n2cnc3c(Nc4ccc(N5CCOCC5)cc4)nc(Nc4ccccn4)nc32)cc1,0,58*,2,0
Cc1cc(C)cc(NC(=O)CCN2CCc3ccccc3C2)c1,0,-5,-1,-1
Cc1nn(CC(=O)N2CCC(c3ccnc4nc(C(F)(F)F)nn34)CC2)c(C)c1C,0,0,12,1
CN(Cc1ccccc1)c1nc(-c2ccccc2)ccc1C(=O)NCCCO,0,-49,-1,-1
Cc1ccc(C(=O)N/C(=C\c2ccc(F)cc2)C(=O)NCCCn2ccnc2)cc1,0,-1,-1,-1
COc1cc(C=O)cc(Br)c1OC(=O)c1cccc([N+](=O)[O-])c1,0,6,19,4
CCNC(=O)N1c2ccc(OCC)cc2C(C)=CC1(C)C,0,-2,10,4
CCOC(=O)c1c(C)nc2cc(C(=O)Nc3ccc(F)cc3F)nn2c1C,0,-5,10,-2
O=C(CNCc1ccccc1)Nc1ccccc1N1CCOCC1,0,1,39,2
Cc1ccccc1-n1ncc(C(C)NC(=O)c2c(C)nc3sccn23)c1C (stereo not given),1,59*,-4,0
COc1cc(NC(=O)Nc2cccc(C(C)=O)c2)cc(OC)c1OC,0,0,6,4
COc1cccc(NC(=O)CSc2nncc(=O)n2N)c1,0,0,-5,0
Cc1cc(N2CCN(c3ncccn3)CC2)nc2ccc(NC(=O)c3ccncc3)cc12,0,48*,6,1
COc1cc(NS(=O)(=O)c2ccc(NC(C)=O)cc2)c(OC)cc1Cl,0,52*,6,0
SMILES,FBW7 act,TEAD-YAP block,MITF inh,GPR151 activ
Cc1sc2ncnc(N/N=C/c3cccc([N+](=O)[O-])c3)c2c1C,0,-4,-8,2
COC(=O)c1ccc(NC(NC=O)C(Cl)(Cl)Cl)cc1 (stereo not given),1,0,13,0
NC1=NC(=O)/C(=C/c2ccc(-c3ccccc3)o2)S1,0,-46,-12,1
O=C(O)c1ccc2c(c1)NC(=O)c1ccccc1S2(=O)=O,1.9*,-4,-2,-2
COc1ccc(S(=O)(=O)Nc2cc3c(cc2C(C)=O)OCO3)cc1,0,38*,11,1
COc1ccccc1C(=O)Nc1cccc(N2CCC(NCCc3cccs3)CC2)c1,0,51*,20,-1
CCOc1ccc(-c2cc(C(=O)N/N=C/c3ccc(O)c(OCC)c3)[nH]n2)cc1,0,43*,10,4
CC(=O)c1ccc(NC(=O)CC(C)c2ccccc2)cc1 (stereo not given),0,-18,8,2
COc1cc(-c2c3cc(O)c(=O)cc-3oc3cc(O)c(O)cc23)ccc1C,0,3,106*,-1
